Measured values: PubChem BioAssay (EPA / NIEHS)
Activity calls are given as the source filed them. Rule for the calls: active = hit-call score of the fitted dose curve at least 0.9, where 1 is the maximum; inactive = score below 0.9.

Assay: ATG_M_61_CIS: Attagene CIS-FACTORIAL HepG2 Assay for M61 Transcription Factor (Internal Marker) (AID 2282937)
Conditions: HepG2 Attagene CIS-FACTORIAL M61 internal marker reporter; actives raise or lower the signal
Protocol: ATG_CIS is a cell-based, multiplexed-readout assay that uses HepG2, a human liver cell line, with measurements taken at 24 hours after chemical dosing in a 24-well plate.ATG_M_61_CIS is one of 52 assay component(s) measured or calculated from the ATG_CIS assay. It is designed to make measurements of mRNA induction, a form of inducible reporter, as detected with fluorescence intensity signals by Reverse transcription polymerase chain reaction (RT-PCR) and Capillary electrophoresis technology.Data from the assay component ATG_M_61_CIS was analyzed into 1 assay endpoint. This assay endpoint, ATG_M_61_CIS, was analyzed with bidirectional fitting relative to DMSO as the negative control and baseline of activity. Using a type of inducible reporter, measures of mRNA for gain or loss-of-signal activity can be used to understand the background control at the transcription factor-level as they relate to the gene . Furthermore, this assay endpoint can be referred to as a secondary readout, because this assay has produced multiple assay endpoints where this one serves a background control function. To generalize the intended target to other relatable targets, this assay endpoint is annotated to the background measurement intended target family, where the subfamily is internal marker.
Human liver HepG2 cells are transiently transfected with multiple reporter transcription units (MRTUs) in 6-well plates using FuGene 6 reagent (Roche; 3 ml FuGene/1 mg DNA). The MRTU constructs are regulated by a cis-regulating element (promoter). […] A major difference between the CIS and TRANS system is that in CIS activities of endogenous TFs are measured, whereas the TRANS assay evaluates changes in activities of exogenous, chimeric NR-Gal4 proteins. […] At the end of 24 hour incubation, total RNA was isolated using TriZol reagent (Invitrogen). The isolated RNA is then reverse-transcribed using oligo(dT) primer and Mo-MLV reverse transcriptase (Invitrogen) with DNAse I (Ambion) treatment for 30 min. The one-tenth of the produced cDNA was amplified by PCR using Taq DNA polymerase (Invitrogen) and two reporter sequence-specific primers. The PCR products were fluorescently labeled by primer extension with 6-arboxyfluorescein (6-FAM) 5'-labeled reporter sequence-specific primer (2 min at 95 C, 20 s at 68 C and 10 min at 72 C) and these products were digested with 5U of HpaI (New England Biolabs) for 2h at 37 C. The fragments were purified using Qiaquick PCR columns (Qiagen), analyzed on an ABI 3130xL genetic analyzer (Applied Biosystems) with peak positions identified by using a set of X-rhodamine (ROX)-labeled MapMarker1000 molecular weight standards (BioVentures). The raw capillary electrophoresis data was processed using Attagraph software (Attagene).

outcome, inactive:
O=C(C=C(O)C(F)(F)F)C(F)(F)F, FC(F)(F)C1(F)C(F)(F)C(F)(F)C(F)(F)C(F)(C(F)(F)F)C1(F)F (stereo not given), NS(=O)(=O)O, OCCN1CN(CCO)CN(CCO)C1, NC(C(F)(F)F)C(F)(F)F, CC(C)[C@@H]1CC[C@@H](C)C[C@H]1O, FCOC(C(F)(F)F)C(F)(F)F, CCCCN(C)C, C=CC(=C)CC/C=C(\C)CCC=C(C)C, N=C(N)c1ccc(OCCCCCOc2ccc(C(=N)N)cc2)cc1, FC(F)(F)C(F)(F)C(F)(F)Br, CCOC=C(C(=O)OCC)C(=O)OCC, CC(C)c1c(C(=O)Nc2ccccc2)c(-c2ccccc2)c(-c2ccc(F)cc2)n1CC[C@@H](O)C[C@@H](O)CC(=O)O, CC(C)(c1ccc(Oc2ccc(N)cc2)cc1)c1ccc(Oc2ccc(N)cc2)cc1, CC1=NN(c2ccccc2)C(=O)C1, Cc1ccccc1OCC(=O)O, CC(C)(C)C1CCCCC1O (stereo not given), O=C(CC(=O)C(F)(F)C(F)(F)C(F)(F)F)c1cccs1, CN(Cc1cnc2nc(N)nc(N)c2n1)c1ccc(C(=O)N[C@@H](CCC(=O)O)C(=O)O)cc1, O=C(Nc1ccc(Cl)c(Cl)c1)c1cc(Cl)cc(Cl)c1O, CC(C)(O)C(=O)c1ccccc1, O=C1C=CC(=O)N1c1cccc(N2C(=O)C=CC2=O)c1, O=C(O)CCC(F)(F)C(F)(F)C(F)(F)C(F)(F)C(F)(F)F, Brc1ccc(Oc2ccc(Br)cc2Br)cc1, CC1CCC(C(=O)O)CC1 (stereo not given), O=C1OC2(c3ccccc31)c1cc(I)c(O)c(I)c1Oc1c2cc(I)c(O)c1I, Oc1c(Cl)cc(Cl)cc1Sc1cc(Cl)cc(Cl)c1O, O=P(O)(O)CCC(F)(F)C(F)(F)C(F)(F)C(F)(F)C(F)(F)C(F)(F)C(F)(F)C(F)(F)F, O=C(F)C(F)(F)C(F)(F)C(F)(F)C(F)F, CCCCCCCCCCCCOC(=O)c1cc(O)c(O)c(O)c1, CC=O, Cc1cncc(C)c1, COc1ccc(C#N)cc1, OCC(F)(F)C(F)(F)C(F)(F)C(F)(F)C(F)(F)C(F)(F)C(F)(F)C(F)(F)C(F)(F)C(F)(F)C(F)(F)F, CCCCCCCCCCCCCCCCCC[N+](C)(C)Cc1ccccc1, Cc1cccc2c1ccc1ccccc12, CCC(=O)O, NCCN, CCOC(=O)CN[C@@H](C(=O)N1CC[C@H]1C(=O)NCc1ccc(/C(N)=N/O)cc1)C1CCCCC1, CCOC(C)=O
